Screening data as filed in PubChem BioAssay.
An excerpt weighted towards active compounds, which were near 2.1% of everything screened.
D2 ag-1: agonists of human D2 dopamine receptor; HEK293 T-REx D2 cells, calcium flux agonist mode; 340,000 tested, 0.53% active; P14416; activation, % at 2 µM; AID 485358;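 active means activation over 3 SD above normal in the single-dose calcium agonist read, cut at about 30% in these data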; further: 0% is about no effect
Target sequence (P14416 whole entry, looked up): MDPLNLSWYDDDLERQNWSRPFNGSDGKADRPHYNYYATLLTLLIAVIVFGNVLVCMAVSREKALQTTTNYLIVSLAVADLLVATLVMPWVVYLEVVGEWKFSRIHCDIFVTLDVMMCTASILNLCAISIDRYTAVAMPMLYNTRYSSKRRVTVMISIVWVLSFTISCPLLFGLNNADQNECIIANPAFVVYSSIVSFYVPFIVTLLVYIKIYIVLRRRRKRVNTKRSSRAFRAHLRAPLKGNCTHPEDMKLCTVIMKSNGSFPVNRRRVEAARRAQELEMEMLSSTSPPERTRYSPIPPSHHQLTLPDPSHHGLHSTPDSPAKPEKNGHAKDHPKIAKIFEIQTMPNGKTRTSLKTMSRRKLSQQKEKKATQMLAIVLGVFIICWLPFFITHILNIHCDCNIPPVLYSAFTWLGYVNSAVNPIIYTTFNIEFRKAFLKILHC
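Agonism scored from kinetic calcium signal (1 read/sec, 180 s) following compound pin transfer, after a 10 s baseline. Cells: HEK293 Trex line expressing inducible D2 receptor coupled to calcium, dye-loaded after overnight culture at 30 C.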
D2 PAM-1: D2 dopamine receptor (human) potentiation. AID 485347. potentiation, % at 10 µM. 340,000 tested, 0.34% active. HEK293 T-REx D2, calcium flux, EC20 dopamine potentiation;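 active means potentiation over 3 SD above the plate norm, cut at about 30% in these data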; further: 0% is about no effect
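Potentiation of an EC20 dopamine calcium response measured kinetically over 180 s, after a preceding 180 s compound-only read flagging agonists. Cells: inducible Hek293 Trex D2 line, 4000/well, cultured overnight at 30 C before dye loading.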
D2 antagonist: D2 dopamine receptor (human) antagonism; HEK293 TREx D2 cells, calcium flux, dopamine EC80; 340,000 tested, 2% active; P14416; AID 485344; inhibition, % at 10 µM; in the data active means inhibition above about 30%; inactive means below that, where a call was filed; further: 0% is about no effect
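Calcium mobilization kinetics were recorded at 1 s intervals in tetracycline-induced HEK293 T-REx D2 cells, first for 180 s after compound addition and then 180 s after EC80 dopamine.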
D2 PAM-2: potentiates the human D2 dopamine receptor allosterically; 360,000 tested, 0.23% active; DiscoveRx D2 beta-arrestin cells, luminescence, 90 min; 100% = 57 uM dopamine signal; potentiation, % (test concentration not listed); in the data active means potentiation above about 50%; inconclusive means mostly about 30% to 49%
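PathHunter D2 cells, attached overnight at 37 deg C, received compound in DMSO plus dopamine at EC20 (50 nM final) for 90 min at 37 deg C. Beta-arrestin recruitment was read as luminescence after 1 h with detection reagent at ambient temperature.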
LDHA block: LDHA (human) enzyme inhibition; P00338; purified LDHA, NADH/diaphorase-resazurin fluorescence; active compounds read low; activity change, % (values are at about 110 or 230 µM); 480,000 tested, 0.15% active; AID 1347041; in the data active means activity change below about -30%; inconclusive means mostly about -25% to -30%;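 further: plate controls were DMSO wells for no effect and wells without enzyme for full effect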
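Enzyme activity of human lactate dehydrogenase 5 (2 nM; 0.06 mM NADH, 0.2 mM pyruvate, 5 min, RT) is measured via a resazurin/diaphorase fluorescence readout of residual NADH.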
D2 ag-2: agonists of human D2 dopamine receptor (beta-arrestin); DiscoveRx PathHunter D2 beta-arrestin, luminescence, 90 min; 100% = 57 uM dopamine signal; activation, % (test concentration not listed); 360,000 tested, 0.084% active; in the data active means activation above about 40%; inconclusive means between about 15% and that limit
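DiscoveRx PathHunter D2 beta-arrestin cells (2,100/well) attached overnight, then compound-stimulated 90 min at 37 C in HBSS/10 mM HEPES/0.1% Tween-20 buffer; beta-galactosidase complementation read by luminescence after 1 h at ambient temperature. Dopamine 57 uM final (EC100) as control.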
* marks the source's active call; other numbers are inactive results; u = inconclusive; x = no result given; ! = not active in a repeat.

SMILES	D2 ag-1	D2 PAM-1	D2 antagonist	D2 PAM-2	LDHA block	D2 ag-2
CSc1cccc(NC(=O)C2CCCN(S(=O)(=O)c3cnc[nH]3)C2)c1 (stereo not given)	0	-19	31*	6	-6	-3
CCOc1ccccc1NC(=O)Nc1ccc2nc(NC(C)=O)sc2c1	x	x	x	x	-6	x
CCc1ccc(-c2cc(C)no2)cc1S(=O)(=O)NCCCN1CCN(c2ccccc2)CC1	72*	-24	51*	-34	-9	-3
CCN(CC)CC(=O)N1c2ccccc2Sc2ccccc21	1	-13	3	-11	-2	-1
O=c1nc2s/c(=C\c3ccco3)c(=O)n2nc1Cc1ccc(F)cc1	1	6	35*	-8	0	0
O=C(NCCc1c[nH]c2ccc(Cl)cc12)C1CCN(c2nc(Cl)nc3nc[nH]c23)CC1	x	x	x	x	3	x
CCC(=O)Nc1cc2c3c(c1)CCN3C(=O)CC2	1	6	33*	-7	-10	-4
COc1cccc(C(=O)CSc2nc3cccnc3n2C)c1	1	-3	37*	-3	1	1
Cc1cc2oc(=O)cc(CN(C)CCOc3ccc(F)cc3)c2cc1Cl	x	x	x	x	7	x
O=C(Nc1ccccc1)Nc1ccccc1Br	-4	1	42*	-4	-2	2
COCCNc1nc(N2CCCCC2)c2cnn(C)c2n1	0	36*	-16	-10	-9	-4
COc1ccc(Cl)cc1NC(=O)C(OC)c1ccccc1 (stereo not given)	0	10	30*	-23	-4	-3
Cc1cccc2sc(N(CCN(C)C)C(=O)/C=C/c3cccs3)nc12	0	-19	32*	-43	-1	-4
CC(Oc1ccc(F)cc1)C(=O)Nc1cc(S(=O)(=O)N2CCCCC2)ccc1N1CCOCC1 (stereo not given)	0	2	37*	3	-10	0
CC(COc1ccccc1)N1CCC(CO)(CCc2ccccc2)CC1 (stereo not given)	17	-17	52*	-15	-5	-1
CC(C)c1ccc(C(C)NC(=O)C2CC2)cc1 (stereo not given)	x	x	x	x	0	x
CCOC(=O)C1(CCOc2ccccc2)CCN(Cc2cnc(C)s2)CC1	1	-21	6	-10	2	3
COc1ccccc1N1C(=O)CCC1(C)C(=O)NC1CCCC1 (stereo not given)	x	x	x	x	-4	x
Cc1ccc(Nc2nc(C(=O)OCC(=O)c3ccc(Br)cc3)cs2)cc1	x	x	x	x	5	x
COc1ccc(Cc2noc(CN(C)CCN3CCc4ccccc4C3)n2)cc1OC	2	-23	-32	-22	-9	-2
CC(c1nc(C(C)(C)C)no1)N1CCN(c2oc(C3CC3)nc2C#N)CC1 (stereo not given)	x	x	x	x	3	x
COc1ccc(CCN(C)C2CCCN(C(=O)c3sccc3C)C2)cc1OC (stereo not given)	0	-26	57*	-15	-3	-2
O=C(NCc1n[nH]c(=S)n1-c1cccc(Cl)c1)c1ccc(S(=O)(=O)N2CCCCC2)cc1	-2	33*	-12	-16	-4	-9
C=CCN(C(=O)c1csnn1)C(C(=O)NCc1ccc(F)cc1)c1ccccc1 (stereo not given)	0	19	52*	-1	-3	0
COc1cc2cc(C(=O)NCC(=O)Nc3nccs3)n(C)c2c(OC)c1OC	x	x	x	x	16	x
SMILES	D2 ag-1	D2 PAM-1	D2 antagonist	D2 PAM-2	LDHA block	D2 ag-2
CC(=O)Oc1ccc2cc(-c3ccccc3)c(=O)oc2c1	-1	7	27	-2	-31*!	2
COc1ccc(C(CNC(=O)c2cc3c(s2)CCC(C)C3)N2CCCC2)cc1 (stereo not given)	0	-25	72*	-8	-1	-1
COc1cc(C2CC(=O)Oc3c(C(CCN4CCN(c5ccccc5)CC4)c4ccc(N(C)C)cc4)c(OC)cc(OC)c32)cc(OC)c1OC (stereo not given)	0	-9	-3	-15	-17	15
S=c1[nH]c(-c2ccccc2)cn1/N=C/c1cccc2ccccc12	0	-14	33*	-30	1	-16
CC(=O)Oc1ccc(N2C(=O)C3C4C=CC(CC4)C3C2=O)cc1[N+](=O)[O-] (stereo not given)	-1	15	62*	-7	2	-4
CCC1ON(C(C)C)C2c3nc4ccccc4n3CC12 (stereo not given)	0	7	32*	-5	1	-1
COc1ccc(CCNC(=O)C(NS(=O)(=O)c2ccc3c(c2)CCN3C(C)=O)C(C)C)cc1OC (stereo not given)	0	32*	5	x	x	x
O=C(c1cc(-c2ccco2)[nH]n1)N1CCN(c2ccc(N3CCOCC3)nn2)CC1	x	x	x	x	0	x
COc1ccc(C2=CC(c3ccc(OC)c(OC)c3)n3nnnc3N2)cc1 (stereo not given)	x	x	x	x	6	x
O=C(O)Cc1ccc(N2C(=O)C(=O)/C(=C(/O)c3ccccc3Cl)C2c2ccc(C(=O)O)cc2)cc1 (stereo not given)	x	x	x	x	-10	x
Cc1nn(C)c(C)c1S(=O)(=O)N1CCC(C(=O)NC2CCCCCC2)CC1	1	1	33*	-6	0	0
CCCCCOC(=O)Cn1c(=O)c2c(nc(N3CCOCC3)n2C)n(C)c1=O	0	1	10	-9	0	-3
CC1CC(C)CN(CCCNC(=O)c2ccc3c(c2)NC(=O)C(N2CCCCC2)S3)C1 (stereo not given)	1	-29	88*	-31	-1	-4
O=C(Cn1c(=S)[nH]c2ccccc2c1=O)N1CCN(c2ccccc2)CC1	3	3	31*	-3	-16	-4
Cn1c(SCC(=O)NC2CCS(=O)(=O)C2)nnc1-c1ccco1 (stereo not given)	1	-8	-13	-3	0	-1
Cc1cc(Cl)ccc1OCC(=O)NCCC(=O)O	0	19	13	-15	-9	4
O=C(NCCS(=O)(=O)N1CCN(c2ccc(F)cc2)CC1)C1CC(=O)N(c2ccccc2)C1 (stereo not given)	0	-9	-11	6	-3	0
Cc1cc(C)c2cc(C(=O)NCc3ccc4c(c3)OCO4)[nH]c2c1	x	x	x	x	-6	x
COc1ccc(/C=N/NC(=O)c2ccc(O)cc2O)cc1CSc1ccccn1	39*	-15	19	-1	-6	0
OCCN1CCN(CC/C=C2/c3ccccc3CSc3ccccc32)CC1	x	x	x	-15	1	-7
